Rows were chosen to be rich in hits. Some 2.4% of all compounds tested hit in one or more screens of this group.
PP1 inh: PP1-alpha (human) inhibition in PP5 counter-screen | P62136 | purified PP1alpha, OMFP fluorescence | inhibition, % at 6.7 µM | hit rate 0.9% among 320,000 | AID 2235;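 active = inhibition above the mean inhibition of all tested compounds plus 3 SD, computed separately for each screening campaign, cut at about 15% in these data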
Target sequence (P62136 whole entry, looked up): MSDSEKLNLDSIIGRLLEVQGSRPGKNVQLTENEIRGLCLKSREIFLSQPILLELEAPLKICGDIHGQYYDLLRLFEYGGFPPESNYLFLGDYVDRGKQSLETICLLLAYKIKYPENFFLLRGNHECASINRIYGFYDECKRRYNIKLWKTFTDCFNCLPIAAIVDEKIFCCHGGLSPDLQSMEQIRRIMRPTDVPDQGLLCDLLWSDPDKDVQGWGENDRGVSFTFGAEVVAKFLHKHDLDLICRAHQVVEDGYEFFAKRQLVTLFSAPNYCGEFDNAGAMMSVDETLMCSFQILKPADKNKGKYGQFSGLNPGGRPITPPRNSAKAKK
NadD inh: inhibitors of Staphylococcus aureus NadD. purified NadD enzyme, colorimetric absorbance read-out. inhibition, % at 20 µM. hit rate 0.78% among 360,000; in the data active = inhibition above about 26%
Rpn11 inh: Rpn11 (human) deubiquitinase inhibition. O00487. human 26S proteasome, Ub4-pepOG fluorescence polarization; 20S core pre-blocked with epoxomicin. inhibition, % at 20 µM. hit rate 0.59% among 360,000;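 active = inhibition at 20 µM, scaled to each plate's controls, above about 33%, limit read from the data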
Target sequence (O00487 whole entry, looked up): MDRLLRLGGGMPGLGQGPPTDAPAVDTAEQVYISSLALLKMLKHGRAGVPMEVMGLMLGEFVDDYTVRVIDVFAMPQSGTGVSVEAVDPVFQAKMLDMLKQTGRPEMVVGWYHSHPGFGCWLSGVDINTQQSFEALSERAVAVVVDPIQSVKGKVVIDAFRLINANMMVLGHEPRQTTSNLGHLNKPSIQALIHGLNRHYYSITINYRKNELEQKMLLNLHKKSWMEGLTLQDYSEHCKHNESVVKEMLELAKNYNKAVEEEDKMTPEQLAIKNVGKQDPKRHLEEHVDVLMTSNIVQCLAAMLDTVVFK
PP5 inh: inhibitors of human protein phosphatase 5 (PP5). P53041. purified PP5c, OMFP substrate fluorescence. AID 1987. inhibition, % at 6.7 µM. hit rate 0.18% among 320,000;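 active = inhibition above the campaign's mean inhibition across all tested compounds plus 3 SD, cut at about 9.5% in these data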
PREPL inh: inhibits the human prolyl oligopeptidase-like enzyme | Q4J6C6 | recombinant PREPL, fluorescence polarization activity-based probe | inhibition, % at 5.96 µM | hit rate 0.68% among 320,000 | AID 2751; in the data active = inhibition above about 43%
PP1 inh confirm: human PP1 phosphatase inhibition, confirmation. shares compounds with PP1 inh. purified PP1alpha, OMFP substrate fluorescence. inhibition, % at 6.7 µM. hit rate 52% among 1,900;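 active = mean PP1 inhibition above a set limit taken from the earlier primary screen, cut at about 15% in these data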
PP5 counter: inhibits human PP5 phosphatase in PP1 counter-screen. purified PP5c, OMFP fluorescence. hit rate 4% among 1,900. inhibition, % at 6.7 µM. shares compounds with PP1 inh;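 active = mean PP5 inhibition over triplicate wells above about 9.5% taken from the earlier PP1 screen, limit read from the data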
Large screens that a line does not name were inactive (follow-up assays come after a bar, where shown).

O=C(COCC(=O)N/N=C/c1ccc(F)cc1)N/N=C/c1ccc(F)cc1	none
O=C(O)c1cc(N/N=C/c2cccnc2)ccc1Cl	none
Cc1ccccc1Nc1c(-c2ccccn2)nc2ccccn12	PP1 inh 34.3 | PP1 inh confirm inactive | PP5 counter inactive
CC1=C(C#N)C(/C=N/OCc2ccc(F)cc2Cl)CC(=O)N1 (centres undefined)	none
Cc1ccc(-c2nn(-c3ccccc3)cc2C2CC(c3cccs3)=NN2C(=O)CCC(=O)O)cc1 (centres undefined)	PP1 inh 19 | PP1 inh confirm inactive | PP5 counter inactive
COc1ccccc1-c1noc2c1C(=O)N(Cc1cn(-c3ccccc3OC)nn1)CC2	none (no result: PP1 inh, Rpn11 inh, PP5 inh, PREPL inh)
N#CCCN(C(=O)COC(=O)CCN=C1NS(=O)(=O)c2ccccc21)c1ccc(F)cc1	PP1 inh 38.8 | PP1 inh confirm inactive | PP5 counter inactive
Fc1ccc2cc(-c3ccccc3F)ncc2c1	none (no result: PP1 inh, PP5 inh)
C=CCOc1cccc(C2C(C(=O)c3ccc(C)o3)=C(O)C(=O)N2c2nccs2)c1 (centres undefined)	PP1 inh 22 | PP1 inh confirm 15 | PP5 counter inactive
CS(=O)(=O)c1ccc(-c2nnc(NC(=O)c3ccc(S(=O)(=O)N4CCCC4)cc3)o2)cc1	none
COc1cccc(/C=C/C(=O)NCc2ccc3c(c2)OCO3)c1	none
CCc1nnc(NC(=O)c2ccc(S(=O)(=O)N(C)Cc3ccccc3)cc2)o1	PP1 inh 37 | PP1 inh confirm 34 | PP5 counter inactive
COC(=O)c1sc(N)c(C(=O)OC)c1COC(=O)[C@@H](NS(=O)(=O)c1cccc(Cl)c1)C(C)C	none
CC(C)C[C@H]1CNC(=S)N1CC1CCCN1C[C@H](Cc1ccc(O)cc1)N1C[C@H](Cc2ccccc2)N(CC2CCCCC2)C1=S (some centres undefined)	none (no result: PP1 inh, PP5 inh, PREPL inh)
CCCCN(C)S(=O)(=O)c1ccc(C(=O)Nc2nnc(-c3ccco3)o2)cc1	none
C=C(C)COc1ccc(-c2n[nH]c(C)c2Oc2ccccc2OC)c(O)c1	none
O=C1Nc2ccccc2N2CCCC12 (centres undefined)	PP1 inh 22 (no result: NadD inh, Rpn11 inh) | PP1 inh confirm inactive | PP5 counter 49
CCN(C(=O)c1cc2c(=O)[nH]c3ccc(C)cc3c2s1)c1ccc(F)cc1	PP1 inh 17.8 | PP1 inh confirm 17.0 | PP5 counter inactive
O=C(Nc1ccc(F)cc1)Nc1ccc([N+](=O)[O-])cn1	none
COCCN(C(=O)COC(=O)c1cc2c(s1)CCC2)c1c(N)n(Cc2ccccc2)c(=O)[nH]c1=O	PP1 inh 18 (not shown: Rpn11 inh) | PP1 inh confirm inactive | PP5 counter inactive
COC(=O)c1cccc(CC2(C)C(=O)Nc3cc(-c4ccccc4Cl)ccc32)c1 (centres undefined)	none (no result: PP1 inh, PP5 inh, PREPL inh)
Cc1cccc(N2C(=O)C(O)=C(C(=O)c3cccs3)C2c2cccc(Oc3ccccc3)c2)n1 (centres undefined)	PP1 inh 25 | PP1 inh confirm 25 | PP5 counter inactive
C/C(=N\NC(=O)Cc1ccc(F)cc1)c1ccc(O)cc1	none
Cc1ccc(Nc2nc(N)nc(N)c2N=O)cc1Cl	none (no result: PP1 inh, Rpn11 inh, PP5 inh, PREPL inh)
Fc1cccc(NCCc2c[nH]c3ccccc23)n1	none
O=C1CN(C(=O)COC(=O)CCc2ccccc2O)c2ccccc2N1	none (no result: PP1 inh, PP5 inh)
Cc1ccc(/C=C2\SC(=S)N(CCC(=O)NNC(=O)c3cccc(O)c3)C2=O)cc1	none
CCOc1ccc(S(=O)(=O)NCc2ccc(OC)cc2)c2cccnc12	PP1 inh 68 | PP1 inh confirm inactive | PP5 counter inactive
Cn1cc(-c2ccccc2C(=O)O)c(=O)c2cc(Cl)ccc21	none
COCCn1c(=NC(=O)c2cccs2)sc2cc(NC(C)=O)ccc21	PP1 inh 19 | PP1 inh confirm inactive | PP5 counter inactive
CCCCc1nc(SCC(=O)N2CCCCC2)c2c(=O)n(C)c(=O)n(C)c2n1	none
COc1ccc(NC(=O)CN2CCc3ccccc3C2)c([N+](=O)[O-])c1	none
Cc1cc(N/N=C/c2ccc(Cl)cc2)nc(NCc2ccccc2)n1	PP1 inh 19 | PP1 inh confirm inactive | PP5 counter inactive
CSc1ccc(C2C(C(=O)c3ccco3)=C(O)C(=O)N2c2nnc(SC)s2)cc1 (centres undefined)	PP1 inh 20 | PP1 inh confirm 16 | PP5 counter inactive
CC(=O)N[C@@H](Cc1c[nH]c2ccccc12)C(=O)OCc1cc(C(F)(F)F)cc(C(F)(F)F)c1	none
O=C(Nc1ccc(Br)cc1)c1ccc(N2C(=O)C3CC=C(Cl)CC3C2=O)cc1 (centres undefined)	PP1 inh 27 | PP1 inh confirm 26 | PP5 counter inactive
N#CC1=C(N)SC(N)=C(C#N)C1c1ccc(C(F)(F)F)cc1	PP1 inh 39 (no result: NadD inh, Rpn11 inh) | PP1 inh confirm inactive | PP5 counter inactive
CC(OC(=O)c1ccc(NC(=O)CC#N)cc1)C(=O)NC(c1ccccc1)c1ccccc1 (centres undefined)	none (no result: PP1 inh, PP5 inh)
COc1c(Br)cc(Br)cc1/C=N/NC(=O)c1cccnc1	none (no result: PP1 inh, PP5 inh, PREPL inh)
O=C(Nc1nc(-c2ccccn2)cs1)c1cccc(S(=O)(=O)N2CCOCC2)c1	PP1 inh 30 | PP1 inh confirm 32 | PP5 counter inactive
N#CC(=Cc1ccccn1)c1nc(-c2ccc(Cl)cc2)cs1	none (not shown: PP1 inh, Rpn11 inh, PP5 inh, PREPL inh)
CCOc1ccc(CNC(=O)CCn2c(=O)oc3ccccc32)cc1	PP1 inh 23 | PP1 inh confirm inactive | PP5 counter inactive
CC(C)(C)C(=O)Nc1cccc(-c2nc3ccccc3[nH]2)c1	PP1 inh 23 | PP1 inh confirm inactive | PP5 counter inactive
COc1ccc(-c2nnc(NC(=O)c3ccc(S(=O)(=O)N4CCCc5ccccc54)cc3)o2)cc1	PP1 inh 29, NadD inh 86 | PP1 inh confirm 40 | PP5 counter inactive
O=C(NCCc1ccccc1)/C(=C\c1ccc([N+](=O)[O-])cc1)NC(=O)c1ccc(Br)cc1	PP1 inh 18 | PP1 inh confirm 22 | PP5 counter inactive
COCCn1c(C)cc(C2=NNC(=Nc3ccc(OC)cc3)SC2)c1C	PP1 inh 20.5 | PP1 inh confirm inactive | PP5 counter inactive
O=C(CN1CCCN(Cc2ccc(F)cc2Cl)C1=O)NC1CCCCCC1	PP1 inh 43 | PP1 inh confirm inactive | PP5 counter inactive
CCOC(=O)c1cccc(C2=CC(=O)CC(C)(C)C2)c1	none
COc1ccc(-c2oc3ccccc3c2C#Cc2cncn2C)cc1	PP1 inh 18 | PP1 inh confirm 25 | PP5 counter inactive
